# Test results published in PubChem BioAssay (NCATS).
# Inconclusive results are not listed. Activity calls are given as the source filed them. Calls follow the shape of the dose curve; as a rule, active = well fitted inhibition curve with a large enough effect; inconclusive = small, poorly fitted or top-dose-only effect; inactive = flat fitted curve, though single readings scatter.
# Biological target: Dual specificity protein kinase CLK4 (Homo sapiens) (UniProt Q9HAZ1)
# Assay: qHTS Assay for Inhibitors of CDC-like Kinase 4 (ADP-Glo Assay) (AID 1771); also: nearly all actives have a fitted effect of over 70% in size
# Details: recombinant CLK4, ADP-Glo luminescence; series mostly up to 80 µM; activity change, negative = inhibition: at the top concentration
# Method in brief: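 Kinase reaction: Clk4 at 25 nM, RS repeat peptide substrate at 100 uM, ATP at 1 uM, 1 hr, room temperature. Product ADP detected as luciferase signal via ADP-Glo.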
# % is scaled to controls: 0 for no effect and ±100 for the full control effect; potency is read from the fitted curve at half-maximal effect.
# Dual specificity protein kinase CLK4 (Homo sapiens), sequence (Q9HAZ1 whole entry, looked up): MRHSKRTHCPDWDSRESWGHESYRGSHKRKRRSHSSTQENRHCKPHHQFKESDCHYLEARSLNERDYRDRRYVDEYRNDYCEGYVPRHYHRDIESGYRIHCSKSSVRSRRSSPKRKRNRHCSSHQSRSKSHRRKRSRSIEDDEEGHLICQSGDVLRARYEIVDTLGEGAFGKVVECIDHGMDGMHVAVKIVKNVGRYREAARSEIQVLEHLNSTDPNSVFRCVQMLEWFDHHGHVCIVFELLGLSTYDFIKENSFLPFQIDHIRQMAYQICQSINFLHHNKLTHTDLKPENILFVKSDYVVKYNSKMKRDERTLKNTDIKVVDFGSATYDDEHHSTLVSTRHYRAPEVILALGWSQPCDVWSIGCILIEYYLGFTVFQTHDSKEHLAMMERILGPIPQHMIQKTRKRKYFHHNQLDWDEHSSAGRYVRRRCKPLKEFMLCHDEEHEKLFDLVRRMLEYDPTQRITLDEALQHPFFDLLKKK
Compound,Potency,"activity change, negative = inhibition"
Clc1ccccc1-c1ccc2ncnc(N3CCNCC3)c2c1,28.2 µM (active),
CCNc1ncc2nc(-c3cccs3)c(=O)n(C)c2n1,,-24.2% (inactive)
COCCn1c(=O)c(-c2cn(C)c3ccccc23)nc2cnc(N3CCOCC3)nc21,,-5.95% (inactive)
CN(C)c1ccc(-c2cc(Nc3ccc(F)cc3)ncn2)cc1,14.1 µM (active),
COc1ncc2nc(-c3cccs3)c(=O)n(CCc3ccccc3)c2n1,,-4.58% (inactive)
Cc1noc(C)c1-c1nccc(N2CCOCC2)n1,14.1 µM (active),
FC(F)(F)c1ccccc1-c1cc(NCc2ccccc2)ncn1,,-25.1% (inactive)
Cn1c(=O)c(-c2ccc(Cl)cc2)nc2cnc(Nc3ccccc3)nc21,,-3.04% (inactive)
COc1ccc(Oc2ncc3nc(-c4ccc(Cl)cc4)c(=O)n(C[C@H]4CCCO4)c3n2)cc1,,-3.93% (inactive)
COc1cccc(Nc2ncc3nc(C)c(=O)n(C4CC4)c3n2)c1,11.2 µM (active),
COc1cccc(Cn2c(=O)c(-c3cc(F)cc(F)c3)nc3cnc(N(C)C)nc32)c1,,5.47% (inactive)
CNc1nc(-c2ccc3c(c2)OCO3)nc2ccccc12,28.2 µM (active),
COc1cccc(Cn2c(=O)c(C)nc3cnc(OC)nc32)c1,,-9.91% (inactive)
Cc1nc2cncnc2n(C2CC2)c1=O,,-8.46% (inactive)
COc1cccc(Cn2c(=O)cnc3cncnc32)c1,28.2 µM (active),
COCCn1c(=O)c(-c2cc(F)cc(F)c2)nc2cnc(N3CCOCC3)nc21,,4.94% (inactive)
CN(C)C(=O)c1ccc(-c2cc(NCc3cccnc3)ncn2)cc1,14.1 µM (active),
Cc1noc(C)c1-c1cc(NCc2cccnc2)ncn1,22.4 µM (active),
